Assay results: PubChem BioAssay
Values joined by “and” are separate entries in the source; they are usually repeats but may differ in a detail not shown here. Equal entries are not always repeated. Active and inactive are the calls of the source. Unless noted, the rule behind the calls is not given here.

Columns and labels:
[1] = compound effects on lung adenocarcinoma cell viability – A549, calcein-AM fluorescence, 48 h, basal, profiling panel (AID 1162); conditions: higher = more signal; note: test concentration not given here
[2] = compound effects on differentiated 3T3-L1 adipocyte viability – cell-based, 3T3-L1 adipocytes, calcein-AM fluorescence, 48 h, basal, profiling panel (AID 1163); conditions: 3T3-L1 adipocytes viability, higher = more signal; note: test concentration not given here
[3] = compound effects on hepatocellular carcinoma cell viability – HepG2, calcein-AM fluorescence, 48 h, basal, profiling panel (AID 1164); conditions: higher = more signal; note: test concentration not given here
[4] = compound effects on multiple myeloma cell viability – MM1S, calcein-AM fluorescence, 48 h, basal, profiling panel (AID 1165); conditions: higher = more signal; note: test concentration not given here
[5] = calcein-AM signal in unstimulated myeloma cells – cell-based, calcein-AM fluorescence, 48 h, PK04 Diversity Set, profiling panel (AID 1166); conditions: RPMI8226 myeloma viability, higher = more signal;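 note: cells grown under basal conditions without added stimulus; test concentration not given here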
[6] = JC-1 mitochondrial signal, unstimulated HepG2 cells – cell-based, JC-1 fluorescence, 24 h, 100 nL compound, profiling panel (AID 1167); conditions: HepG2 mitochondrial potential, higher = more signal; note: test concentration not given here
[7] = JC-1 mitochondrial signal, unstimulated adipocytes – cell-based, JC-1 fluorescence, 3T3-L1 adipocytes, 24 h, 100 nL compound, profiling panel (AID 1168); conditions: JC-1 mitochondrial fluorescence, higher = more signal, called active from +8 up or from −8 down; note: test concentration not given here
[8] = JC-1 mitochondrial signal, unstimulated myeloma cells – cell-based, JC-1 fluorescence, RPMI8226, 24 h, 100 nL compound, profiling panel (AID 1169); conditions: JC-1 mitochondrial potential fluorescence, higher = more signal; note: test concentration not given here
[9] = JC-1 mitochondrial signal, unstimulated MM1S myeloma – cell-based, JC-1 fluorescence, 24 h, 100 nL compound, profiling panel (AID 1170); conditions: MM1S mitochondrial potential, higher = more signal; note: test concentration not given here
[10] = resazurin metabolic signal in A549 cells – cell-based, resazurin fluorescence, 24 h, PK04 Diversity Set, profiling panel (AID 1171); conditions: A549 viability, higher = more signal, called active from +8 up or from −8 down; note: test concentration not given here
[11] = resazurin metabolic signal in HepG2 cells – cell-based, resazurin fluorescence, 24 h, PK04 Diversity Set, profiling panel (AID 1172); conditions: HepG2 viability, higher = more signal; note: test concentration not given here
[12] = budding yeast growth changes without added modifier – OD600, strain BY4716, 24 h, basal condition, primary screen (AID 1173); conditions: S. cerevisiae BY4716 growth, OD600, 24 h; higher = more signal, called active from +8 up or from −8 down
[13] = viability profiling in MM1S myeloma cells – cell-based, resazurin fluorescence, basal, 24 h, PK04 Diversity Set, profiling panel (AID 1174); conditions: higher = more signal, called active from +8 up or from −8 down; note: test concentration not given here
[14] = target: Dihydroorotate dehydrogenase (quinone), mitochondrial (Plasmodium falciparum (isolate 3D7)) (UniProt Q08210); test: inhibition of P. falciparum DHODH – biochemical, C-terminal His tag, absorbance 600 nm, primary screen (AID 1175); conditions: PfDHODH enzyme, DCIP absorbance 600 nm; higher = more signal, called active from +8 up or from −8 down;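 note: recombinant parasite enzyme with a five histidine tag at its C terminus; test concentration not given here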
Chain of Dihydroorotate dehydrogenase (quinone), mitochondrial (Plasmodium falciparum (isolate 3D7)) (Q08210 whole entry, looked up): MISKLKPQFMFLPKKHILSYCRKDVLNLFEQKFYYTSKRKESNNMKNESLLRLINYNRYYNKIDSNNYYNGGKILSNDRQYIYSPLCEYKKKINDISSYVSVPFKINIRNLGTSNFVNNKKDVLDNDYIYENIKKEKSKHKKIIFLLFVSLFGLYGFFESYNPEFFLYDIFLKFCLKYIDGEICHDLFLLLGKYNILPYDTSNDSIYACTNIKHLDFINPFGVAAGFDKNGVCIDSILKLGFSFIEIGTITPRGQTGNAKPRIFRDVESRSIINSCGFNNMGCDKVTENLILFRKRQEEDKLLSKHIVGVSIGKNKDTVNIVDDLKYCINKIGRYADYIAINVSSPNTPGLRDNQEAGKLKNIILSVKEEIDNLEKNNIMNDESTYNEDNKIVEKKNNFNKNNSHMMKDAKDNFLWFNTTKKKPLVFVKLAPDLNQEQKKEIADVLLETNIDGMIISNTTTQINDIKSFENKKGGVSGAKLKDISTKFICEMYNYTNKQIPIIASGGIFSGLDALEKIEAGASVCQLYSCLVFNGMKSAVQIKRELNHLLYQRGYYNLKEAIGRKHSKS

[15] = inhibition of PAO1 biofilm formation – strain PAO1, LB-PBS medium, absorbance 600 nm, primary screen (AID 1176); note: test concentration not given here; conditions: P. aeruginosa PAO1 growth/biofilm, A600, 12 h; higher = more signal
[16] = growth modulation of vineyard yeast isolate – strain RM11-1a, OD600, basal, 24 h, primary screen (AID 1177);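 note: cultures grown under basal conditions with no added stressor; test concentration not given here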; conditions: S. cerevisiae RM11-1a growth, OD600, 24 h; higher = more signal, called active from +8 up or from −8 down
[17] = growth of efflux-deficient E. coli DRC39 – strain DRC39, OD650, 24 h, E. coli filamentation inducers, primary screen (AID 1178);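 note: growth measured as culture turbidity by optical density at 650 nm; test concentration not given here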; conditions: E. coli DRC39 acrAB, higher = more signal, called active from +8 up or from −8 down
[18] = growth of efflux-deficient E. coli DRC39 – strain DRC39, OD650, 48 h, E. coli filamentation inducers, primary screen (AID 1179);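 note: screen aims at cell division blockers that make cells filament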; conditions: E. coli DRC39 delta-acrAB growth, higher = more signal, called active from +8 up or from −8 down
[19] = viability profiling in RPMI8226 myeloma cells – cell-based, resazurin fluorescence, basal, 24 h, PK04 Diversity Set, profiling panel (AID 1180); conditions: higher = more signal;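 note: RPMI8826 multiple myeloma cell line at 5000 cells per well; test concentration not given here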
[20] = target: E3 ubiquitin-protein ligase XIAP (Homo sapiens) (UniProt P98170); test: small molecules binding XIAP protein – biophysical, small-molecule microarray, fluorescence 635 nm, primary screen (AID 1181); conditions: higher = more signal;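 note: score merges 667 nm emission and signal to noise over triplicate slides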
Chain of E3 ubiquitin-protein ligase XIAP (Homo sapiens) (P98170 whole entry, looked up): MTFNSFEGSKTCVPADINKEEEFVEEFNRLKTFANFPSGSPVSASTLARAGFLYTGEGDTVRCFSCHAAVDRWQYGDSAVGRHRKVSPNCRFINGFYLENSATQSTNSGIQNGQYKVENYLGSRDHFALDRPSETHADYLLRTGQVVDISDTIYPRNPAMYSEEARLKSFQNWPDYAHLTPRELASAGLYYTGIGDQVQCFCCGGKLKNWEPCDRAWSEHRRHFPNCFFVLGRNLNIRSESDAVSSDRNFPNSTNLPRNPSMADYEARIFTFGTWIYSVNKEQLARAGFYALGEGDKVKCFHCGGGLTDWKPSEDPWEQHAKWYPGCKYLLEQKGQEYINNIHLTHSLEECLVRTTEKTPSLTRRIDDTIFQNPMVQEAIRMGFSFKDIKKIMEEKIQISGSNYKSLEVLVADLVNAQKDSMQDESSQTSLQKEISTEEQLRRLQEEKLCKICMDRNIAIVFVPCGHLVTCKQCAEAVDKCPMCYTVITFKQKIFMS

| SMILES | z-score [1] | z-score [2] | z-score [3] | z-score [4] | z-score [5] | z-score [6] | z-score [7] | z-score [8] | z-score [9] | z-score [10] | z-score [11] | z-score [12] | z-score [13] | composite z-score [14] | z-score [15] | z-score [16] | z-score [17] | z-score [18] | z-score [19] | composite z-score [20] |
| --- | --- | --- | --- | --- | --- | --- | --- | --- | --- | --- | --- | --- | --- | --- | --- | --- | --- | --- | --- | --- |
| C#CCCCON=C1C[C@@H](O)[C@@H](O)[C@@H]2[C@@H]3C(=O)N(C4CCCCC4)C(=O)[C@@H]3CC[C@H]12 | -0.0446 | -0.277 | 1.15 | 0.471 | -0.584 | 0.289 | 0.201 (inactive) | 0.515 | -0.353 | 0.108 (inactive) | -0.477 | -0.248 (inactive) | -2.78 (inactive) | -0.822 (inactive) | -0.568 (inactive) | -0.126 (inactive) | 0.331 (inactive) | 0.771 (inactive) | -1.08 | -0.0945 |
| CCOC(=O)[C@H](CC(C)C)NC(=O)CCC1CC(OC(=O)NCc2cccc3ccccc23)CC2(CCCC(COC(=O)NCc3ccccc3)O2)O1 (stereo not given in full) | 0.531 | -0.172 | -0.435 | 0.184 | 0.0523 | 2.45 | 0.472 (inactive) | 0.0897 | -0.717 | 0.586 (inactive) | 0.928 | -1.76 (inactive) | 1.06 (inactive) | -0.621 (inactive) | -0.0326 (inactive) | -0.527 (inactive) | -0.482 (inactive) | -0.102 (inactive) | 0.588 | -0.125 |
| CC(C)=NOC[C@@H](O)COCc1ccco1 | 0.991 | -0.611 | 0.828 | 0.191 | 0.313 | -0.0938 | 0.121 (inactive) | 0.602 | -0.391 | -0.736 (inactive) | -0.907 | 0.14 (inactive) | -1.09 (inactive) | 0.102 (inactive) | -0.324 (inactive) | 0.534 (inactive) | 0.745 (inactive) | 0.41 (inactive) | -1.11 | 0.0576 |
| O=C(NN=C1C[C@@H](O)[C@@H](O)[C@@H]2[C@@H]3C(=O)N(Cc4ccc5c(c4)OCO5)C(=O)[C@@H]3CC[C@H]12)OCc1ccccc1 | 0.356 | -0.263 | 0.339 | 0.172 | 0.102 | 1.3 | 0.415 (inactive) | 0.559 | -1.79 | -0.31 (inactive) | -0.0124 | 0.0375 (inactive) | -0.203 (inactive) | -1.62 (inactive) | -0.437 (inactive) | 0.273 (inactive) | 0.883 (inactive) | 1.4 (inactive) | -0.2 | 0.106 |
| COC(=O)C1=C2N(Cc3ccccc3)C(C)=C(C(=O)OC)[C@@H](c3ccccc3)N2C(=O)[C@](O)(C(=O)OC)C1 | -0.104 and 1.11 | 0.387 and -1.41 | -0.102 and 0.511 | -0.397 and -0.107 | -1.16 and 0.38 | 0.574 and 0.276 | -0.0488 (inactive) and -0.394 (inactive) | -0.848 and 0.573 | 0.127 and 0.0283 | 1.83 (inactive) and -0.59 (inactive) | 1.08 and -0.565 | -0.875 (inactive) and -0.828 (inactive) | 0.7 (inactive) and 0.349 (inactive) | 0.268 (inactive) and -0.608 (inactive) | -0.318 (inactive) and 0.216 (inactive) | -0.321 (inactive) and 0.0615 (inactive) | 0.0099 (inactive) and -0.163 (inactive) | -0.184 (inactive) and -0.224 (inactive) | 1 and -0.272 | 0.0623 and 0.43 |
| C=CCN(Cc1ccccc1)C(=O)C1N(CCOCCO)C(=O)C2C(C(=O)O)C3C=CC21O3 (stereo not given) | 0.457 and -0.65 | 1 and 0.0853 | -0.475 and -1.46 | 0.443 and 1.02 | 0.953 and -1.25 | 0.341 and -0.0276 | 0.978 (inactive) and -0.925 (inactive) | 0.747 and 0.0424 | 1.26 and -0.0145 | -0.474 (inactive) and 0.0887 (inactive) | 0.649 and -0.0686 | -1.56 (inactive) and 0.494 (inactive) | 1.22 (inactive) and -0.234 (inactive) | -3.5 (inactive) and -0.648 (inactive) | -0.18 (inactive) | -1.46 (inactive) and 0.356 (inactive) | 1.55 (inactive) and 0.0673 (inactive) | 1.05 (inactive) and -0.12 (inactive) | 0.795 and -0.418 | -0.02 and -0.291 |
